Test results reported in the supplement of paper PMC12282887.
± gives the standard deviation of the averaged measurements.

Test system: E. coli BW25113 marRABp lux reporter
Test: promoter activity interaction Z-score (Lux/OD deviation from empty-vector control); higher = stronger promoter induction by the compound
Procedure: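 E. coli BW25113 (wild type or ΔmarA/ΔsoxS/Δrob) carrying pTU175 luxCDABE promoter reporters was grown in LB in 384-well plates at 37°C with each of 94 compounds at 4 two-fold concentrations, in biological duplicates. Luminescence and OD600 were read every 30 min for 12 h and integrated as AUC over 8 h (0-8 h WT, 1-9 h mutants). Lux AUC was divided by OD AUC; the interaction score is the residual of a Huber robust fit of each promoter against the empty-vector control, then Z-transformed per promoter.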

## CC1(C)S[C@@H]2[C@H](/N=C/N3CCCCCC3)C(=O)N2[C@H]1C(=O)O [Mecillinam]
0.0081 µg/ml, genetic background: wild type
  promoter activity interaction Z-score: 0.0167 ± 0.096
0.0081 µg/ml, genetic background: ΔmarA
  promoter activity interaction Z-score: -0.0228 ± 0.035
0.0081 µg/ml, genetic background: Δrob
  promoter activity interaction Z-score: 0.0796 ± 0.13
0.0081 µg/ml, genetic background: ΔsoxS
  promoter activity interaction Z-score: -0.119 ± 0.16
0.016 µg/ml, genetic background: wild type
  promoter activity interaction Z-score: -0.158 ± 0.16
0.016 µg/ml, genetic background: ΔmarA
  promoter activity interaction Z-score: -0.0902 ± 0.12
0.016 µg/ml, genetic background: Δrob
  promoter activity interaction Z-score: 0.334 ± 0.2
0.016 µg/ml, genetic background: ΔsoxS
  promoter activity interaction Z-score: -0.0159 ± 0.17
0.033 µg/ml, genetic background: wild type
  promoter activity interaction Z-score: 0.203 ± 0.034
0.033 µg/ml, genetic background: ΔmarA
  promoter activity interaction Z-score: 0.119
0.033 µg/ml, genetic background: Δrob
  promoter activity interaction Z-score: 1.33
0.033 µg/ml, genetic background: ΔsoxS
  promoter activity interaction Z-score: 0.151 ± 0.51

## Nc1ccn(C[C@@H](CO)OCP(=O)(O)O)c(=O)n1 [Cidofovir]
17.4 µg/ml, genetic background: wild type
  promoter activity interaction Z-score: -0.0416 ± 0.17
17.4 µg/ml, genetic background: ΔmarA
  promoter activity interaction Z-score: -0.106 ± 0.11
17.4 µg/ml, genetic background: Δrob
  promoter activity interaction Z-score: -0.0241 ± 0.025
17.4 µg/ml, genetic background: ΔsoxS
  promoter activity interaction Z-score: 0.0975 ± 0.049
34.9 µg/ml, genetic background: wild type
  promoter activity interaction Z-score: 0.263 ± 0.48
34.9 µg/ml, genetic background: ΔmarA
  promoter activity interaction Z-score: -0.336 ± 0.093
34.9 µg/ml, genetic background: Δrob
  promoter activity interaction Z-score: 0.0475 ± 0.0048
34.9 µg/ml, genetic background: ΔsoxS
  promoter activity interaction Z-score: -0.0388 ± 0.24
69.8 µg/ml, genetic background: wild type
  promoter activity interaction Z-score: -0.235 ± 0.23
69.8 µg/ml, genetic background: ΔmarA
  promoter activity interaction Z-score: -0.157 ± 0.23
69.8 µg/ml, genetic background: Δrob
  promoter activity interaction Z-score: -0.0863 ± 0.087
69.8 µg/ml, genetic background: ΔsoxS
  promoter activity interaction Z-score: 0.0268 ± 0.12
139.6 µg/ml, genetic background: wild type
  promoter activity interaction Z-score: 0.0629 ± 0.086
139.6 µg/ml, genetic background: ΔmarA
  promoter activity interaction Z-score: -0.277 ± 0.08
139.6 µg/ml, genetic background: Δrob
  promoter activity interaction Z-score: 0.278 ± 0.14
139.6 µg/ml, genetic background: ΔsoxS
  promoter activity interaction Z-score: 0.18 ± 0.28

## O=C(O)CN(CCN(CC(=O)O)CC(=O)O)CC(=O)O
18.3 µg/ml, genetic background: wild type
  promoter activity interaction Z-score: -0.176 ± 0.11
18.3 µg/ml, genetic background: ΔmarA
  promoter activity interaction Z-score: -0.48 ± 0.29
18.3 µg/ml, genetic background: Δrob
  promoter activity interaction Z-score: -0.224 ± 0.07
18.3 µg/ml, genetic background: ΔsoxS
  promoter activity interaction Z-score: -0.191 ± 0.04
36.5 µg/ml, genetic background: wild type
  promoter activity interaction Z-score: -0.238 ± 0.25
36.5 µg/ml, genetic background: ΔmarA
  promoter activity interaction Z-score: -0.327 ± 0.086
36.5 µg/ml, genetic background: Δrob
  promoter activity interaction Z-score: -0.221 ± 0.16
36.5 µg/ml, genetic background: ΔsoxS
  promoter activity interaction Z-score: -0.276 ± 0.012
73.1 µg/ml, genetic background: wild type
  promoter activity interaction Z-score: -0.3324 ± 0.002
73.1 µg/ml, genetic background: ΔmarA
  promoter activity interaction Z-score: -0.545 ± 0.11
73.1 µg/ml, genetic background: Δrob
  promoter activity interaction Z-score: -0.378 ± 0.066
73.1 µg/ml, genetic background: ΔsoxS
  promoter activity interaction Z-score: -0.175 ± 0.04
146.1 µg/ml, genetic background: wild type
  promoter activity interaction Z-score: 0.543 ± 0.16
146.1 µg/ml, genetic background: ΔmarA
  promoter activity interaction Z-score: 1.07 ± 0.021
146.1 µg/ml, genetic background: Δrob
  promoter activity interaction Z-score: 1.66 ± 0.58
